Shown are actives, neighbours in structure and some others; about 3.1% of the full set was active somewhere.
MEKK3 PB1 HTS – MEKK3-MEK5 PB1 interaction, increase or decrease; binding response (% of control), % at 10 µM; AID 1529; bead-based flow cytometry, Alexa488-MEK5 binding to MEKK3; actives lie on both sides; 0 = blocked by unlabeled MEK5, 100 = vehicle; Q99759; 1.4% of 290,000 active;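 active = binding response more than 3 SD above or below the average of its plate-row segment, actives on both sides; inconclusive = wells at one plate position flagged as instrument error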;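 note: Alexa488 bead fluorescence after subtracting the streptavidin-only scavenger bead signal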
Target sequence (Q99759 whole entry, looked up): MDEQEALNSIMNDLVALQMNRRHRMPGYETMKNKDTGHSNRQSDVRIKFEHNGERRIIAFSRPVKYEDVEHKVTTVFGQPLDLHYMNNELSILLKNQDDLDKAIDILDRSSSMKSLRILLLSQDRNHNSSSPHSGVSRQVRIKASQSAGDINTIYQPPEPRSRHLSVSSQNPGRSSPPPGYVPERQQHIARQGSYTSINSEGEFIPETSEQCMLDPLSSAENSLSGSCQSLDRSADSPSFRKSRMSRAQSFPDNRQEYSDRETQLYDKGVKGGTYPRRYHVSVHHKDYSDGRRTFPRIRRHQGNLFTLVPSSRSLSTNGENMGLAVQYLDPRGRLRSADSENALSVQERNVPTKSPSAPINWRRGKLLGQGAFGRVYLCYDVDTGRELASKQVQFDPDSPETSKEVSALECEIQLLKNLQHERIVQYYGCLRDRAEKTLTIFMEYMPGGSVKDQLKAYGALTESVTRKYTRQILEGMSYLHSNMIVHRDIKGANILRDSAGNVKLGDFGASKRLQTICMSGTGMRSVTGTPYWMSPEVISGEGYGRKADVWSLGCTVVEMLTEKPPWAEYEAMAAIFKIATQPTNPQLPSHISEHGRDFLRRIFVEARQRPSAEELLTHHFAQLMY
MEKK2 WT-MEK5 – raises or lowers MEK5 binding to wildtype human MEKK2 PB1 domain; binding response (% of control), % at 10 µM; bead flow cytometry, Alexa488-MEK5 binding to MEKK2 WT; actives lie on both sides; 1.1% of 290,000 active; AID 1531; in the data active = binding response below about 67% or above about 130%; inconclusive = no clear call, values can overlap the other calls; inactive = in between
PREPL inh – inhibitors of human prolyl oligopeptidase-like enzyme PREPL. inhibition, % at 5.96 µM. AID 2751. recombinant PREPL, fluorescence polarization activity-based probe. 0.68% of 320,000 active; in the data active = inhibition above about 43%;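 note: 0% = enzyme with DMSO and 100% = wells lacking enzyme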
ATG4B inh – inhibitors of human ATG4B cysteine protease | ATG4B cleavage of LC3-PLA2, NBD-HPC fluorescence, 1 h | inhibition, % at 8.33 µM | 0.51% of 340,000 active; in the data active = inhibition above about 40%
UBC13 inh – inhibitors of human UBC13 polyubiquitin chain formation | P61088 | TR-FRET | inhibition, % at 20 µM | 0.47% of 330,000 active; in the data active = inhibition above about 45%, passing the limit was not always enough; inconclusive = no clear call, values can overlap the other calls
MEKK2mut PB1 HTS – signal of MEK5 binding to mutant human MEKK2 PB1 domain; bead flow cytometry, Alexa488-MEK5 binding to MEKK2 mutant; percent response, % at 10 µM; 0.35% of 290,000 active; AID 1530; in the data active = percent response above about 24%, passing the limit was not always enough
MEKK2wt confirm – raises or lowers MEK5 binding to wildtype human MEKK2, retest; bead flow cytometry, Alexa488-MEK5 binding to MEKK2 WT; actives lie on both sides; 2.4% of 5,900 active; binding response (% of control), % at 10 µM; AID 1892; shares compounds with MEKK3 PB1 HTS; in the data active = binding response below about 16% or above about 210%; inactive = in between
MEKK2mut-MEK5 – signal of MEK5 binding to mutant human MEKK2, retest. shares compounds with MEKK3 PB1 HTS. bead flow cytometry, Alexa488-MEK5 binding to MEKK2 mutant. percent response, % at 10 µM. 2% of 5,900 active; in the data active = percent response mostly above about 71%, no sharp cut-off; inactive = mostly below about 38%;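 note: higher means compound restores mutant binding toward wildtype level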
MEKK3 confirm – confirmation of inhibitors of MEK5 binding to human MEKK3; AID 1894; bead flow cytometry, Alexa488-MEK5 binding to MEKK3; stronger effect = lower value; 1.8% of 5,900 active; binding response (% of control), % at 10 µM; shares compounds with MEKK3 PB1 HTS;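 active = binding response below 72% of control, or above a set upper limit, though filed actives all read lower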;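 note: 100% = DMSO only wells and 0% = binding blocked by excess unlabeled MEK5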
* hit, by the source's call; u = inconclusive; x = not tested or not shown; [ ] = another dose, or the depositor's remark.

SMILES	MEKK3 PB1 HTS	MEKK2 WT-MEK5	PREPL inh	ATG4B inh	UBC13 inh	MEKK2mut PB1 HTS	MEKK2wt confirm	MEKK2mut-MEK5	MEKK3 confirm
COc1ccc2[nH]c3c(c2c1)CCN1C(=O)C(CC(=O)NCCCN(C)C)C[C@H](C(=O)N2CCCCC2)[C@@]31CCc1ccccc1 (stereo partly specified)	x	x	x	-2	x	x	x	x	x
CCOC(=O)c1cc(C)sc1/N=C/C1=C(O)CCCC1=O	131*	108	-8	6	-9	1	107	9	109
S=c1[nH]nc(-c2ccc(Cl)cc2)n1CCCN1CCOCC1	118	119	0	-6	-4	431*	100	-6	103
Cc1cccc(Oc2coc3cc(O)ccc3c2=O)c1	102	103	3	-1	8	-1	x	x	x
Cc1c(C(=O)NCc2ccc3c(c2)cc(C)n3C)cccc1[N+](=O)[O-]	73*[inhibitor]	89	19	-4	1	-5	98	-10	98
CC(=O)N1CCN(CC(=O)Nc2cc([N+](=O)[O-])ccc2Cl)CC1	105	106	0	1	-11	9	x	x	x
COCCn1c(SCC(=O)NC2(C#N)CCCCC2)nc2ccccc2c1=O	x	x	6	3	-1	x	x	x	x
CSc1ccc(C(=O)C2CCCN(C(=O)c3ccc4c(c3)no[n+]4[O-])C2)cc1 (stereo unspecified)	103	102	20	6	-6	-1	x	x	x
CCCc1cc(=O)n2nc(N3CCC(C(=O)NCc4ccco4)CC3)sc2n1	100	100	6	12	-3	2	x	x	x
NC(=O)c1ccc(Nc2nnc(-c3ccc(O)cc3)c3ccccc23)cc1	106	102	26	-3	-4	-3	x	x	x
O=S(=O)(c1ccc(F)c(F)c1F)N1CCN(C(=S)NC2CC3CCC2C3)CC1 (stereo unspecified)	64*[inhibitor]	72	-2	-1	-2	-14	99	1	95
CCCN(CC(=O)Nc1ccc(C(N)=O)cc1)CC(=O)Nc1cc(Cl)ccc1Cl	94	94	-104	-8	-5	-3	x	x	x
COc1ccc(-c2nn(-c3ccccc3)cc2CNC(C)Cn2cncn2)c(F)c1 (stereo unspecified)	99	104	-6	-6	-3	0	x	x	x
Cc1ccn2c(CNCC3COCCO3)c(C(=O)N3CCCCCC3)nc2c1 (stereo unspecified)	98	96	12	1	2	-2	x	x	x
Cc1cccc2sc(N(CCCN(C)C)C(=O)COc3ccc(Cl)cc3)nc12	105	191*	-76	4	27	53*	168	28	106
CCOc1cc(C2C(C#N)=C(N)OC(C)=C2C(C)=O)c(Br)c(Br)c1OC(C)C (stereo unspecified)	68*[inhibitor]	94	6	0	-10	0	96	-4	100
N#C/C(=C\C=C\c1ccccc1[N+](=O)[O-])c1nc(-c2ccc3c(c2)OCO3)cs1	104	24*	16	-1	-58	30*	93	-4	96
CCOC(=O)c1sc(NC(C)=O)nc1-c1ccccc1	1.0*[inhibitor]	-2.0*[inhibitor]	3	3	8	-20	95	-4	95
COc1cc(C(=S)N2CCOCC2)cc(OC)c1OC(=O)c1cccc(C)c1	107	104	2	-8	10	25*	98	0	105
CSc1nc2nc3c(cc2c(=O)n1-c1ccccc1)COC(C)(C)C3	96	95	7	-1	0	-5	x	x	x
CC(=O)N1N=C(c2ccc(C)cc2)CC1c1ccc2c(c1)OCO2 (stereo unspecified)	98	101	-27	-8	3	4	x	x	x
CCOC(=O)c1sc(NC(=O)CSc2nc(-c3ccco3)cc(C(F)(F)F)n2)c(C(=O)OCC)c1C	x	x	x	-2	x	x	x	x	x
FC(F)(F)c1cccc(NC(=S)NC(c2ccccc2)c2ccccc2)c1	152*	169*	-2	11	x	10	176	42	106
CN(C)c1ccc(CN2CCC(C(N)=O)CC2)cc1	92	92	4	9	-3	-5	x	x	x
CN(C)c1ccc(/C=C2/C=C(c3ccc4c(c3)CCCC4)OC2=O)cc1	73*[inhibitor]	68	13	-2	-205	-8	81	-1	83
SMILES	MEKK3 PB1 HTS	MEKK2 WT-MEK5	PREPL inh	ATG4B inh	UBC13 inh	MEKK2mut PB1 HTS	MEKK2wt confirm	MEKK2mut-MEK5	MEKK3 confirm
CCN(CC)CCN(Cc1cc2cc3c(cc2[nH]c1=O)OCCO3)C(=S)NCCCN(C)C	111	138*	0	3	3	22	112	6	103
COc1ccc(S(=O)(=O)N2CCCCCC2)cc1C(=O)N1CCN(c2ccc(F)cc2)CC1	x	x	x	-36	x	x	x	x	x
CC(C)C[C@H](NC(=O)c1[nH]cnc1C(=O)N[C@@H](C)c1ccccc1)C(=O)OCc1ccccc1	1.0*[inhibitor]	1.0*[inhibitor]	-5	-2	-38	1	102	-2	105
Cc1ccc(P(=O)(CSC(=N)N)c2ccc(C)cc2)cc1	133*	108	-1	-4	19	2	101	-7	100
COc1ccc(OC)c(NC(=O)CC2SC(=Nc3ccc(F)cc3)N(CCC3=CCCCC3)C2=O)c1 (stereo unspecified)	139*	102	-2	8	2	0	81	-44	83
Cc1ccc(CNC(=O)CN(C2CCCCC2)S(C)(=O)=O)cc1	67*[inhibitor]	55*[inhibitor]	-5	-7	-1	5	102	-3	102
CCCCN(CC)CCCNC(=O)c1cc2c(-c3ccc(OC)c(OC)c3)nn(C)c2s1	108	135*	34	-14	30	23	107	13	102
Cc1oc(C(C)(C)C)cc1C(=O)NC1CCN(Cc2ccccc2)CC1	100	101	2	-1	9	0	x	x	x
CC(=O)Nc1ccc(OCC(O)CN2C(C)(C)CC(O)CC2(C)C)cc1 (stereo unspecified)	74*[inhibitor]	96	2	6	1	-1	102	-3	100
COc1ccc(CCNS(=O)(=O)CC23CCC(CC2=O)C3(C)C)cc1OC (stereo unspecified)	114	118	6	-4	1	29*	101	0	103

High-throughput results deposited in PubChem by several laboratories.
